hDAT+cocaine – modulates human dopamine transporter uptake under cocaine; LLC-PK1 hDAT cells, [14C]-dopamine uptake with cocaine IC80; actives deviate in either direction; B-score at 10 µM; 110,000 tested, 1.3% active;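 active = Z score or B-score, a plate-position-corrected score, falls beyond the plate's 99.7% confidence bounds, in either direction; inactive = both scores lie inside the 99.7% bounds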
D1 mod – allosterically modulates the human D1 dopamine receptor; P21728; HEK293 D1, CRE-luciferase, dopamine EC30 potentiation; actives deviate in either direction; B-score at 10 µM; 58,000 tested, 5.9% active; AID 641;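 active = luminescence count or its row- and column-corrected plate score outside the 99.7% band of the plate's sample wells, on either side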
PLAP act – human PLAP activation; activation fold at 20 µM; purified PLAP enzyme, luminescent substrate read-out; stronger effect = higher value; 96,000 tested, 1.2% active; AID 696; in the data active = activation fold above about 2
Target sequence (P05187 whole entry, looked up): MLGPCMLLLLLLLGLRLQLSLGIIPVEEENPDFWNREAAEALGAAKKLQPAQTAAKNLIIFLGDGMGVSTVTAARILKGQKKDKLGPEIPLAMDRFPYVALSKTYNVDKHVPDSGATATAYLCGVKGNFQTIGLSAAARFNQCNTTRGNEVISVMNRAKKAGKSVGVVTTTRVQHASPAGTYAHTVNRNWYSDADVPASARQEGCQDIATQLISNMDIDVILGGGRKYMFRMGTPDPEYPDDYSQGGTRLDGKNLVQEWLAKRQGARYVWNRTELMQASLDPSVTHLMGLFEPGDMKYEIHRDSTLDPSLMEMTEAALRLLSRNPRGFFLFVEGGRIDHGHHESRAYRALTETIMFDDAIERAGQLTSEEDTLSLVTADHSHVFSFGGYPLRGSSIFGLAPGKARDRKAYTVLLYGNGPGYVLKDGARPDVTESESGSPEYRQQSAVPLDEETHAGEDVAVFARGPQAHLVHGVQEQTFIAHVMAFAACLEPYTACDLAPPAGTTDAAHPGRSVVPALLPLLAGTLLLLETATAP
HePTP inh – blocks human HePTP tyrosine phosphatase; P35236; recombinant HePTP phosphatase activity, OD absorbance; inhibition, % at 20 µM; 110,000 tested, 0.64% active; AID 521; in the data active = inhibition above about 50%
Calb biofilm kill – kills Candida albicans biofilms | 85,000 tested, 0.14% active | inhibition, % at 6 µM | AID 834 | C. albicans biofilm + clotrimazole, Alamar Blue;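 active = inhibition above 20%; inactive = inhibition below 20%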;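 also: preformed 24 hr biofilms exposed to compound for 48 hr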
TNAP act DEA – activators of human TNAP at intermediate phosphate acceptor | AID 813 | 64,000 tested, under 10 active | purified TNAP, CDP-star luminescence, 100 mM DEA, 30 min; stronger effect = higher value; scale: 0 levamisole-inhibited, 1 vehicle-only enzyme | activation factor at 20 µM;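 active = activation factor of at least 2 at 20 µM, relative to controls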
A number is an active result; - = inactive; . = no result shown. Shown is part of a subset that was picked to be rich in hits.

SMILES	hDAT+cocaine	D1 mod	PLAP act	HePTP inh	Calb biofilm kill	TNAP act DEA
COc1cc([N+](=O)[O-])cc(/C=C2/C(=O)NC(=O)N(c3ccc(C(C)C)cc3)C2=O)c1O	.	.	.	-	.	.
CCOC(=O)c1ccc(NC(=O)C2CCN(S(=O)(=O)CC)CC2)cc1	-7.3	-	-	-	-	-
O=C(CCN1C(=O)/C(=C/c2cccs2)SC1=S)Nc1cccc(F)c1	.	.	.	-	.	.
CCC1(C)Cc2c(sc3nc(NN)n(C)c(=O)c23)CO1 (stereo not drawn)	-	.	2	.	-	.
CC(=O)N1CCc2cc(S(=O)(=O)NC(CC(C)C)C(=O)Nc3cc(C)ccn3)ccc21 (stereo not drawn)	-	-4	-	-	-	-
COc1ccc(CNCc2ccc(Cl)cc2)cc1OC	.	.	.	-	.	.
Cc1ccc2oc(-c3cc(N)ccc3O)nc2c1	.	.	.	-	.	.
CC(C(=O)Nc1nc2ccccc2[nH]1)N1C(=O)C2CC=CCC2C1=O (stereo not drawn)	-	-	2	-	-	-
CNC(=O)c1ccc(CN2CCC(Cc3ccccc3)CC2)cc1	.	.	.	-	.	.
COc1ccc(NC(=O)CCCCn2c(=O)[nH]c3ccccc3c2=O)cc1	-7.72	-	-	-	-	-
O=C(N/N=C/c1ccc(OC(=O)c2ccc(Br)cc2)cc1)c1cccc([N+](=O)[O-])c1	.	.	.	52	.	.
O=C1N/C(=N\Nc2ccccc2)S/C1=C\c1cccc(Br)c1	.	.	.	-	.	.
Cc1cccc(C(=O)NC2CC(C)(C)NC(C)(C)C2)c1	-	-	-	-	-	-
CCOc1ccc(-c2[nH]ncc2Oc2ccccc2OCC)c(O)c1	-	-	2.5	-	-	-
COCc1cc(=O)[nH]c(/N=C(\N)Nc2cccc(C)c2)n1	-	.	2.4	.	-	.
CC(C)c1ccc2oc(-c3cc(N)ccc3O)nc2c1	-	-3.9	-	-	-	-
C/C(CCc1oc2c(Br)cc(Br)cc2c1-c1ccc(C)o1)=N\O	-	.	.	-	-	.
CC1(C)CC(NC(=O)c2cccc(Cl)c2)CC(C)(C)N1	.	.	.	102	.	.
O=C(Nc1cccc(-c2cnc3ccccc3n2)c1)c1ccco1	-	-	-	-	-	-
CCC(C)Nc1nc(OC(C(F)(F)F)C(F)(F)F)nc(OC(C(F)(F)F)C(F)(F)F)n1 (stereo not drawn)	3.2	.	.	.	-	.
COc1ccc(N/C=C(/C2=CC(=O)C=CC2=O)[N+](=O)[O-])cc1	.	.	.	58	.	.
COc1ccc(NC(=O)c2cc(-c3ccc(C)o3)nc3ccccc23)cc1OC	-	-4.7	-	-	-	-
CCn1c(SCC(=O)N2CCCC(C)C2)nnc1-c1ccc(S(=O)(=O)N2CCN(C)CC2)cc1 (stereo not drawn)	-	.	2	.	-	.
O=CNC(NC(=S)Nc1ccc(F)cc1)C(Cl)(Cl)Cl (stereo not drawn)	.	.	.	-	.	.
CCOc1ccc2nc(SCc3ccccn3)sc2c1	.	.	.	79	.	.
SMILES	hDAT+cocaine	D1 mod	PLAP act	HePTP inh	Calb biofilm kill	TNAP act DEA
COc1cccc(N2C(=O)C(CC(=O)Nc3ccccc3)N(C3CCCCC3)C2=O)c1 (stereo not drawn)	-	-7.4	-	-	.	-
CCOC(=O)c1ccccc1NC(=O)c1cc(Cl)ccc1OC	.	.	.	-	.	.
Cc1cc(Br)cc(C)c1NC(=S)NC(=O)CC(C)C	-8	.	-	.	.	.
CC(c1ccccc1)N1CCn2c(nc3cc(NC(=O)c4cccs4)ccc32)C1 (stereo not drawn)	2.7	.	-	.	-	.
O=C(Nc1ccc(N2CCCCC2)cc1)c1ccccc1	-	-4.8	-	-	.	-
Cc1cc(C)cc(OCC(=O)Nc2nonc2NC(=O)COc2cc(C)cc(C)c2)c1	-	-	2.3	-	-	-
COC(=O)c1ccc(-n2nnnc2SCC(=O)N2CCCCC2)cc1	-	-	-	-	-	-
Cc1csc(NC(=O)C(CC(C)C)NS(=O)(=O)c2ccc3c(c2)oc(=O)n3C)n1 (stereo not drawn)	-	-	2.3	-	-	-
CCNc1nc(N2CCCCC2)nc(-n2nnc(C(=O)OCC)c2C)n1	2.8	-	-	-	-	-
COC(=O)Cc1cc(=O)[nH]c(/N=C(\N)Nc2ccccc2C)n1	-	.	.	.	-	.
CN(C)c1ccc(C2=NOC(CN3C(=O)c4ccccc4S3(=O)=O)C2)cc1 (stereo not drawn)	-	-5.7	-	-	-	-
CC(=O)NNc1nc2ccccc2s1	-	.	2.1	-	.	.
O=C(NCCO)c1ccc(Oc2ccc(C(=O)NCCO)cc2)cc1	.	.	.	-	.	.
Cc1cc(O)c(/C=N/Nc2ccccc2)c(=O)o1	-	.	-	.	.	.
Cc1csc(C(C#N)C(=O)c2cc3ccccc3o2)n1 (stereo not drawn)	-	-3.8	-	-	-	-
CC(C)c1ccc(N(CC(=O)N/N=C/c2cc(Cl)cc(Cl)c2O)S(=O)(=O)c2ccccc2)cc1	.	.	.	-	.	.
CCN(CC(=O)NC(c1ccccc1)c1ccccc1)Cc1nc2ccccc2c(=O)[nH]1	-	.	.	.	-	.
CC(=O)O[C@H]1C[C@@H]2CC[C@@H]3[C@H](CC[C@@]4(C)[C@H]3C[C@H]([N+]3(C)CCCCC3)[C@@H]4OC(C)=O)[C@@]2(C)C[C@@H]1[N+]1(C)CCCCC1	.	17	.	-	-	-
CCOC(=O)C1CCCCN1Cc1cc(OC)ccc1OC (stereo not drawn)	-	.	-	.	-	.
COC(=O)c1cc(NC(=O)c2sc3cc(C)ccc3c2Cl)cc(C(=O)OC)c1	.	.	.	-	.	.
Nc1ccc2nc(-c3ccc(N)c(Cl)c3)[nH]c2c1	-	.	.	.	-	.
O=c1cc(-c2ccc([N+](=O)[O-])cc2)nc2cc(-c3ccc(F)cc3)[nH]n12	.	.	.	-	.	.
O=C(/C=C/c1ccco1)Nc1ccc(Cl)cc1Cl	.	.	.	-	.	.
Cc1ccc(-c2nc(-c3ccccc3)no2)cc1	-	.	-	.	-	.
Cc1cc(C)n(C(=O)c2cccc(S(=O)(=O)N3CCOCC3)c2)n1	-8.3	-	-	-	-	-
SMILES	hDAT+cocaine	D1 mod	PLAP act	HePTP inh	Calb biofilm kill	TNAP act DEA
CCOC(=O)CCCSc1nc2sc3c(c2c(=O)[nH]1)CCCC3	.	.	.	-	.	.
COC1=C(N)C(=O)c2nc(-c3nc(C(=O)O)c(C)c(-c4ccc(OC)c(OC)c4O)c3N)ccc2C1=O	-4.15	.	.	.	.	.
CCCc1cc2c(=O)c(-c3ccc4c(c3)OCCO4)c(C)oc2cc1OS(C)(=O)=O	2.8	.	-	.	.	.
C=CCCC(=O)Nc1nc(C)c(-c2csc(Nc3ccccc3OC)n2)s1	-	.	-	.	.	.
N=c1c2c(n(Cc3ccc(Cl)cc3)c3c1CCC3)CCC2	-6.7	-	-	-	-	-
CCCS(=O)(=O)c1c(S(=O)(=O)CCC)c2c3ccccc3ccn2c1C(=O)OC	-	.	.	.	-	.
COc1ccccc1N1CCN(CC(=O)Nc2cc(C)nn2-c2nc(C)cc(C)n2)CC1	.	4.8	.	-	-	-
Cc1sc2ncnc(SCC(=O)NC3CC3)c2c1C	-	.	-	.	.	.
CC(C)CC(=O)Nc1cc2nn(-c3ccccc3)nc2cc1Cl	-	.	-	.	53.0	.
Cc1nc2c(-c3ccccc3)c(C)nn2c(C)c1CCC(=O)NCc1ccco1	-	-5.2	-	-	-	-
